The source of these data is PubChem BioAssay (NCI).

Several values for one entry are separate records, joined by “and”; a condition that tells them apart may be missing. Identical values can stand only once. This is part of a sample that, as a whole, favours compounds with a hit. Of some 83,000 tested, about 20% had one in any assay.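 Interpretation: 100, growth as untreated; towards 0, rising growth inhibition; 0, no net growth; 0 to -100, cell death. Compounds scoring below 10 were considered active.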 Activity calls are given as the source filed them.

Among the test systems are SR leukemia; RPMI-8226 leukemia; OVCAR-8 ovarian; OVCAR-5 ovarian; OVCAR-4 ovarian; SK-OV-3 ovarian; IGROV1 ovarian; OVCAR-3 ovarian; HS 578T breast; NCI/ADR-RES ovarian; T-47D breast; BT-549 breast; MDA-MB-435 melanoma; SW-620 colon; MCF7 breast; HCT-116 colon; HCC-2998 colon; KM12 colon.
What all share (experiment): NCI-60 one-dose screen, 48 h (100 = growth as untreated, 0 = no growth, -100 = all killed)
Conditions in all cases: 10 µM unless noted

Regarding `O=Nc1ccc(NO)c2ccccc12`, the growth in the test with SR leukemia was 106% (inactive) and 43.8% (inactive); in the test on RPMI-8226 leukemia, 92.2% (inactive) and 54.7% (inactive); in the test with OVCAR-8 ovarian it was 97.9% (inactive) and 87% (inactive); in the test with OVCAR-5 ovarian it was 109% (inactive) and 116% (inactive); with OVCAR-4 ovarian, 92.3% (inactive) and 35.8% (inactive); in the test with SK-OV-3 ovarian it was 94.2% (inactive) and 106% (inactive). In addition, the growth was 86.1% (inactive) and 61.5% (inactive) in the test on IGROV1 ovarian; 98.7% (inactive) and 0.0919% (active) with OVCAR-3 ovarian; 85.4% (inactive) and 96.3% (inactive) in the test on HS 578T breast; 97.5% (inactive) and 14.5% (inactive) in the test on NCI/ADR-RES ovarian; 96.9% (inactive) and 65.8% (inactive) with T-47D breast; 83.3% (inactive) and 87.8% (inactive) in the test on BT-549 breast. Besides, the growth with MDA-MB-435 melanoma is 107% (inactive) and -57.8% (active); in the test on SW-620 colon it was 86% (inactive) and 52.3% (inactive); with MCF7 breast, 91.5% (inactive) and 64.5% (inactive); in the test with HCT-116 colon, 95% (inactive) and 39.1% (inactive); with HCC-2998 colon, 120% (inactive) and 108% (inactive); with KM12 colon it was 104% (inactive) and 76.4% (inactive).
As to `O=C1C(=C(O)c2ccccc2)C(=O)c2ccccc21`, the growth with SR leukemia is 115% (inactive); in the test with RPMI-8226 leukemia, 94.3% (inactive); in the test with OVCAR-8 ovarian, 105% (inactive); in the test with OVCAR-5 ovarian it was 104% (inactive); in the test with OVCAR-4 ovarian it was 101% (inactive); in the test on SK-OV-3 ovarian it was 101% (inactive). The growth in the test on IGROV1 ovarian is 106% (inactive); with OVCAR-3 ovarian, 109% (inactive); in the test on HS 578T breast, 120% (inactive); in the test with NCI/ADR-RES ovarian, 108% (inactive); in the test on T-47D breast, 103% (inactive); with BT-549 breast it was 95.7% (inactive). Further, the growth with MDA-MB-435 melanoma is 103% (inactive); in the test on SW-620 colon, 111% (inactive); in the test with MCF7 breast, 102% (inactive); in the test with HCT-116 colon it was 102% (inactive); with HCC-2998 colon, 109% (inactive); with KM12 colon, 104% (inactive).
Consider `Cc1ccc(C(=O)Nc2nc3c(s2)CN(Cc2ccccc2)CC3)cn1`, for which the growth in the test with SR leukemia was 64% (inactive); with RPMI-8226 leukemia it was 77.8% (inactive); in the test with OVCAR-8 ovarian, 95.7% (inactive); in the test with OVCAR-5 ovarian, 103% (inactive); with OVCAR-4 ovarian, 78.7% (inactive); in the test on SK-OV-3 ovarian it was 89.2% (inactive). Further, the growth is 82.4% (inactive) in the test with IGROV1 ovarian; 88.1% (inactive) in the test on OVCAR-3 ovarian; 98.3% (inactive) in the test with HS 578T breast; 70.5% (inactive) in the test on NCI/ADR-RES ovarian; 83.8% (inactive) in the test on T-47D breast; 94.9% (inactive) in the test with BT-549 breast. The growth in the test with SW-620 colon was 69.8% (inactive); in the test with MCF7 breast, 64% (inactive); with HCT-116 colon, 80.7% (inactive); in the test with HCC-2998 colon, 77.9% (inactive); in the test on KM12 colon it was 49.6% (inactive).
As to `CC(=NCc1ccccc1)c1ccc(O)cc1O`, the growth is 93.5% (inactive) with SR leukemia; 96.6% (inactive) in the test with RPMI-8226 leukemia; 103% (inactive) in the test on OVCAR-8 ovarian; 104% (inactive) in the test with OVCAR-5 ovarian; 101% (inactive) with OVCAR-4 ovarian; 103% (inactive) with SK-OV-3 ovarian. In addition, the growth with IGROV1 ovarian was 105% (inactive); with OVCAR-3 ovarian, 103% (inactive); with HS 578T breast, 112% (inactive); in the test on NCI/ADR-RES ovarian it was 98.4% (inactive); with T-47D breast it was 92.2% (inactive); with BT-549 breast, 91.9% (inactive). In addition, the growth in the test with SW-620 colon is 109% (inactive); in the test with MCF7 breast, 97.8% (inactive); in the test on HCT-116 colon, 104% (inactive); with HCC-2998 colon, 92.5% (inactive); with KM12 colon, 104% (inactive).
Regarding `Cc1ccc(-c2nc([P+](c3ccccc3)(c3ccccc3)c3ccccc3)c(Nc3ccccc3)o2)cc1`, the growth was -27.1% (active) with SR leukemia; -50.4% (active) in the test with RPMI-8226 leukemia; -21.5% (active) in the test on OVCAR-8 ovarian; 8.46% (active) in the test on OVCAR-5 ovarian; -5.24% (active) in the test with OVCAR-4 ovarian; -9.23% (active) with SK-OV-3 ovarian. Moreover, the growth was 15% (inactive) in the test with IGROV1 ovarian; -12.1% (active) in the test with OVCAR-3 ovarian; -31.1% (active) in the test on HS 578T breast; -3.38% (active) in the test with NCI/ADR-RES ovarian; 8.18% (active) in the test with T-47D breast; 2.14% (active) in the test with BT-549 breast. In addition, the growth in the test with SW-620 colon is -29.9% (active); with MCF7 breast it was 0.233% (active); in the test on HCT-116 colon, -22.2% (active); in the test on HCC-2998 colon it was -51.5% (active); in the test with KM12 colon, -35.1% (active).
For the compound `CC(C)(C)c1cc(C(C)(C)c2ccccc2)cc(Cc2cc(C(C)(C)c3ccccc3)cc(C(C)(C)C)c2O)c1O`, the growth with SR leukemia is -21.9% (active); with RPMI-8226 leukemia, 91% (inactive); in the test on OVCAR-8 ovarian it was 97.9% (inactive); in the test on OVCAR-5 ovarian, 91.8% (inactive); in the test on OVCAR-4 ovarian, 90.2% (inactive); with SK-OV-3 ovarian, 105% (inactive). Also, the growth is 96.5% (inactive) in the test with IGROV1 ovarian; 106% (inactive) with OVCAR-3 ovarian; 105% (inactive) with HS 578T breast; 102% (inactive) with NCI/ADR-RES ovarian; 93.1% (inactive) in the test with BT-549 breast; 115% (inactive) with MDA-MB-435 melanoma. In addition, the growth in the test with SW-620 colon was 104% (inactive); in the test with MCF7 breast, 94.6% (inactive); in the test with HCT-116 colon, 93.1% (inactive); with HCC-2998 colon, 107% (inactive); in the test on KM12 colon, 106% (inactive).
Regarding `CC12OC(CC(O)C1O)n1c3ccccc3c3c4c(c5c6ccccc6n2c5c31)C(=O)N(CCN1CCOCC1)C4=O` (configuration not stated), the growth in the test on SR leukemia was 1.71% (active); with RPMI-8226 leukemia, 6.35% (active); in the test with OVCAR-8 ovarian, 17% (inactive); with OVCAR-5 ovarian, 24.7% (inactive); in the test on OVCAR-4 ovarian, 22.9% (inactive); in the test on SK-OV-3 ovarian, -8.93% (active). For the same compound, the growth in the test with IGROV1 ovarian is 5.73% (active); in the test on OVCAR-3 ovarian, 20.8% (inactive); in the test with HS 578T breast, 23.1% (inactive); in the test with NCI/ADR-RES ovarian, 15.4% (inactive); in the test with T-47D breast it was -5.19% (active); in the test on BT-549 breast, 22.6% (inactive). Further, the growth was 16% (inactive) with SW-620 colon; 4.28% (active) with MCF7 breast; 14.1% (inactive) in the test with HCT-116 colon; 6.48% (active) with HCC-2998 colon; 14.6% (inactive) in the test with KM12 colon.
As to `COc1ccc(Nc2nn3c(SCC(=O)c4ccc(C)cc4)nnc3s2)cc1`, the growth in the test with SR leukemia was 68.9% (inactive); in the test with RPMI-8226 leukemia, 98% (inactive); with OVCAR-8 ovarian it was 94.8% (inactive); in the test with OVCAR-5 ovarian, 99.3% (inactive); in the test with OVCAR-4 ovarian, 108% (inactive); in the test with SK-OV-3 ovarian, 79.2% (inactive). The growth in the test with IGROV1 ovarian is 91.4% (inactive); in the test on OVCAR-3 ovarian, 110% (inactive); in the test with HS 578T breast it was 92.2% (inactive); in the test on NCI/ADR-RES ovarian, 104% (inactive); in the test with BT-549 breast, 92.2% (inactive); in the test with MDA-MB-435 melanoma, 105% (inactive). The growth in the test on SW-620 colon is 98.1% (inactive); in the test with MCF7 breast, 91.8% (inactive); with HCT-116 colon, 106% (inactive); in the test with HCC-2998 colon, 111% (inactive).
